Source: PubChem BioAssay
Pf apPOL block: Pf-apPOL DNA polymerase inhibition; Recombinant Pf-apPOL, molecular beacon fluorescence, 1.5 h; inhibition, % at 10 µM; hit rate 0.25% among 210,000; AID 1794808
mHTT CaM bind: mHTT-calmodulin interaction abrogation | hit rate 3.6% among 190,000 | P42858 | inhibition, % at 15 µM | AlphaScreen His-mHTT/GST-CaM binding, luminescence;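 note: 0% = both proteins with DMSO and 100% = one protein alone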
Target sequence (P42858 whole entry, looked up, stated change not applied): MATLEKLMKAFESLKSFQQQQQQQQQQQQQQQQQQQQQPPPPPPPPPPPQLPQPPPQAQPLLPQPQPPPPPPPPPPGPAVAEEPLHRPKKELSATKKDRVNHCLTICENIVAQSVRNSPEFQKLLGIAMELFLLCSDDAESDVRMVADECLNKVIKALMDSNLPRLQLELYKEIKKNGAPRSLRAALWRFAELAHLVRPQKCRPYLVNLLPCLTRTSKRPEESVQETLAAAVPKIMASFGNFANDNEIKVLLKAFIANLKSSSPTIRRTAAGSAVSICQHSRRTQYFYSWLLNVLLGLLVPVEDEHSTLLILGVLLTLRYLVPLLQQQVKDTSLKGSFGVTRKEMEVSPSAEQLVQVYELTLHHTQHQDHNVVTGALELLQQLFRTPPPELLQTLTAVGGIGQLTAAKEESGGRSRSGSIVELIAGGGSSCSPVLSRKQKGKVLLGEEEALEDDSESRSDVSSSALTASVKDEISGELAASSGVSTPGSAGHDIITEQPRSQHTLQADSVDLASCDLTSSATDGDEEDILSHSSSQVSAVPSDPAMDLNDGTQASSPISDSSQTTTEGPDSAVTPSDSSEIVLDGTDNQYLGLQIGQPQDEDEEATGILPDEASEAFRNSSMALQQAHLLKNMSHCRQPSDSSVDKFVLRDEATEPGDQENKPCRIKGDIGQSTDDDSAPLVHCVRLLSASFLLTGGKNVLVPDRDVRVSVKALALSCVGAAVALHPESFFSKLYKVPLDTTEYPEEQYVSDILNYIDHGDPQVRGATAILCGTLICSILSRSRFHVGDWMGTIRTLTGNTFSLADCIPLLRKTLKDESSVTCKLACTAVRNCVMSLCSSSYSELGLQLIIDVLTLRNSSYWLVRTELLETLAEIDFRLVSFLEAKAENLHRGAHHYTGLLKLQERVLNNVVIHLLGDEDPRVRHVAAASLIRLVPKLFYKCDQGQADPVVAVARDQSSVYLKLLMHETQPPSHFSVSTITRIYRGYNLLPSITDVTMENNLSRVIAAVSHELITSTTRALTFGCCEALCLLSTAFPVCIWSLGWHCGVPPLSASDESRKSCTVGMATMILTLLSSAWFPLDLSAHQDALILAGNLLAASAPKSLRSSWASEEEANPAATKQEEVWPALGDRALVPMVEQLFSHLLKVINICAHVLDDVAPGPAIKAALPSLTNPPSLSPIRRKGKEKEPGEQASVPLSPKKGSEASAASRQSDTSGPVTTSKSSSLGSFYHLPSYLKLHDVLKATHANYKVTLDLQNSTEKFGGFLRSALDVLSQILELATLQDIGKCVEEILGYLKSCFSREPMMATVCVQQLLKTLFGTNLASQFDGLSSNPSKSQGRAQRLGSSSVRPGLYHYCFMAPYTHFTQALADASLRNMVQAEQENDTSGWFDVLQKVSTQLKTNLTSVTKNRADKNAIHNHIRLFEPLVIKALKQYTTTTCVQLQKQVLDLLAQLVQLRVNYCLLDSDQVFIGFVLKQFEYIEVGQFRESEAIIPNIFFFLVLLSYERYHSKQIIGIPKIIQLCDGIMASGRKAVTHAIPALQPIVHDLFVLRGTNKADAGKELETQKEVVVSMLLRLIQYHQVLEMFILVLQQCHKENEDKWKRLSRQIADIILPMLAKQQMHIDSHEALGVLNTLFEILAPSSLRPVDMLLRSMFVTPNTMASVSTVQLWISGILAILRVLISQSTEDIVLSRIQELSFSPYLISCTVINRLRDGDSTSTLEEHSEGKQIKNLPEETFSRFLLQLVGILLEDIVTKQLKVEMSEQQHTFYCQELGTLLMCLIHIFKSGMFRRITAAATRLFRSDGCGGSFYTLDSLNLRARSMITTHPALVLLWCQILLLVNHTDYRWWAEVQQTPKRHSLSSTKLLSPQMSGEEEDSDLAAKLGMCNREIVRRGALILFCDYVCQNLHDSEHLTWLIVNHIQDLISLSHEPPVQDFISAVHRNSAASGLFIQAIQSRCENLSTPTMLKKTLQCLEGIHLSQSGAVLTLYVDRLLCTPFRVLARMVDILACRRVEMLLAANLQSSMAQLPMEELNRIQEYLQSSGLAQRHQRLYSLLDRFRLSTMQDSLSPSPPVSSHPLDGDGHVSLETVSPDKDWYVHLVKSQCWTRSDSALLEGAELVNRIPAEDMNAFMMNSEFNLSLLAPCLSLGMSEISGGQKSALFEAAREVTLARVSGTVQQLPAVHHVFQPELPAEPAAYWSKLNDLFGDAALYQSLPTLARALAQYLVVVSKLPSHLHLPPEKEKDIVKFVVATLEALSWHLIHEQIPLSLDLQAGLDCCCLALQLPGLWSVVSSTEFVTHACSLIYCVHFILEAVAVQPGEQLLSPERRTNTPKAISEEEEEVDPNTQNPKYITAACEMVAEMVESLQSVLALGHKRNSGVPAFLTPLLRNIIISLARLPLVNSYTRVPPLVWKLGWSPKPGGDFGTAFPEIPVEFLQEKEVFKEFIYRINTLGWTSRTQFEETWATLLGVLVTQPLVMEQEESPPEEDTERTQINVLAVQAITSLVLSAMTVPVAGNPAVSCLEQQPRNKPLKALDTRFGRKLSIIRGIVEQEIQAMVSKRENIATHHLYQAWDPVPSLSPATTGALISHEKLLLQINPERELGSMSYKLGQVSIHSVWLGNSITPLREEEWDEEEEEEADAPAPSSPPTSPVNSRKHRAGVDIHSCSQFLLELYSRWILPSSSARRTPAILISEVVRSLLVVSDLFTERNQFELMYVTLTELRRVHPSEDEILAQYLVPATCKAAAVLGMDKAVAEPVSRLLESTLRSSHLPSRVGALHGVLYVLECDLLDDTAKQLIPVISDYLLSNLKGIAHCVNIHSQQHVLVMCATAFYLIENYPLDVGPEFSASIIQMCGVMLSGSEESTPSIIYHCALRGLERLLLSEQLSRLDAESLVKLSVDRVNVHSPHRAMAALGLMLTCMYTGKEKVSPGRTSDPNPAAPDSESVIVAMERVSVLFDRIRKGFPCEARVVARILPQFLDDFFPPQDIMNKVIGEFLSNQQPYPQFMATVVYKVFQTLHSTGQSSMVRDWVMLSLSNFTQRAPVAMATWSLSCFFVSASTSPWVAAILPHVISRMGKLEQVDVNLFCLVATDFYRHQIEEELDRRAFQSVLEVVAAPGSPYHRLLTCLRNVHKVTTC
Starred values were filed as active, the others as inactive; · = not tested or not shown; + = active, no number; ! = not confirmed by another sample. Hits are enriched below; roughly 3.6% of the tested compounds scored in any of these assays. Cut-off read from the data, not from the text of the source: active = inhibition above about 50%; inactive = the rest.

SMILES	Pf apPOL block	mHTT CaM bind
COc1ccc(C2CC(c3ccc(Br)cc3)Nc3ncnn32)c(OC)c1 (configuration not stated)	-4	57*
Cc1ccc(NC(=O)c2cc3ccccc3oc2=O)c(Br)c1	-3	5
O=C(Cc1ccccc1Cl)N1CCC(c2nnc(-c3ccc(F)cc3)o2)CC1	-16	-7
COc1ccc(-n2nc3c(c2NC(=O)c2ccco2)CS(=O)(=O)C3)cc1	1	4
C[C@@H](c1ccccc1)N1C[C@H](COCc2ccccc2)Oc2cc(N3CC[C@@H](N(C)C)C3)ccc2S1(=O)=O	-5	100*
O=C1c2ccccc2-c2c1cccc2C(=O)N1CCN(c2ccc(Cl)cc2)CC1	7	100*
COc1ccc(CC(=O)Nc2sc3c(c2C(N)=O)CCCCCC3)cc1OC	-1	6
Cc1ccc(SC[C@H](Cc2ccccc2)N2CC[C@@H](C)CCC2=O)cc1	-7	-2
Cc1ccccc1NC(=O)C1CC(=O)N(CCc2c[nH]c3ccc(Cl)cc23)C1 (configuration not stated)	-2	56*
NS(=O)(=O)c1ccc(CNS(=O)(=O)c2ccc(F)cc2)cc1	-3	1
O=C(c1n[nH]c2c1CCCC2)N1CCc2[nH]nc(-c3ccccc3)c2C1	1	19
O=C(NCc1cccc(Cl)c1)C1CCN(c2cncnc2N2CCCC2)CC1	0	52*
Cc1cccc(CNC(=O)CCC(=O)N2CC3CCCN3c3ccccc32)c1 (configuration not stated)	-7	41
CCN(CC)c1ccc(/C=C2/C(=N)N3N=C(C(F)(F)F)SC3=NC2=O)cc1	-5	2
O=C(O)C1CC=CCC1C(=O)Nc1cccc([N+](=O)[O-])c1 (configuration not stated)	0	0
COc1ccc(N2CCN(Cc3ccc(F)cc3)C(C)C2=O)c(OC)c1 (configuration not stated)	-1	17
Cc1nc(Nc2ccc(O)cc2)nc(Nc2ccc(O)cc2)c1[N+](=O)[O-]	0	57*
O=c1c(-c2ccccc2)c(O)nc2ccccn12	-1	·
O=C(CSc1cn(Cc2ccc(Cl)cc2)c2ccccc12)Nc1ccc2c(c1)OCCO2	-2	44
COc1ccccc1NS(=O)(=O)c1ccc(Cl)c(C(=O)Nc2ccc(Cl)cc2)c1	20	15
O=C1CN(C(=O)c2cccc(F)c2)C(c2ccc(F)cc2)c2cc(F)ccc2N1 (configuration not stated)	-7	4
O=C1NN(c2ccc(Cl)cc2)C(=O)/C1=C/c1cccc(Br)c1	-5	95*
COc1ccccc1-c1coc2c3c(ccc2c1=O)OCN(c1cccnc1)C3	3	15
COc1cccc2cc(-c3cc(=O)oc4ccc(OCC=C(C)C)cc34)oc12	1	-10
COc1ccc(CN2CCCN(Cc3ccc(OC)cc3)C2c2ccccc2)cc1	-2	·
SMILES	Pf apPOL block	mHTT CaM bind
Cc1c(NC(=O)c2ncn[nH]2)cccc1-c1nc2ccccc2s1	-8	51*
Cc1ccsc1C(=O)N1CCC(n2cnnc2-c2ccccc2)C1 (configuration not stated)	-1	-4
CCc1ccc2cc(-c3ccc(Cl)cc3)cn2c1	-2	59*
COc1ccccc1C(=O)Nc1cnc(N2CCCC2)nc1	-2	-3
COc1cc(OC)cc(C(=O)Nc2c3c(nn2C(C)(C)C)CS(=O)(=O)C3)c1	-3	3
COc1cccc(C2=CC(c3ccc(OC)cc3OC)n3ncnc3N2)c1 (configuration not stated)	-9	22
Clc1cc2cccnc2c2ncccc12	·	100*
CC(C)C[C@@H](CSc1ccccc1)N1CCN(CCc2ccccc2)CCC1=O	-5	88*
CCCCNC(=O)c1cc(S(=O)(=O)N2CCCCC2)oc1C	-4	·
Fc1ccccc1CN1CCCC(c2nncn2Cc2ccccc2)C1 (configuration not stated)	4	5
Cc1ccc(N2CC(C(=O)N(C)Cc3ccccc3)CC2=O)cc1Cl (configuration not stated)	-1	61*
CN1CCCc2cc(CCNC(=O)C34CC5CC(CC(C5)C3)C4)ccc21	1	53*
O=C(O)C1CC=CCC1c1ccc(Cl)cc1Cl (configuration not stated)	-1	·
COc1ccc(NS(=O)(=O)c2ccc3[nH]c(=O)sc3c2)cc1	-1	-5
CC1=Nc2cc(C(=O)NCCCN3CCC(C)CC3)ccc2Sc2ccc(Cl)cc21	-16	53*
Cc1cccc(NCN2C(=O)S/C(=C\c3ccccc3F)C2=O)c1	-4	54*
COc1cc(CN2CCN(c3ccccc3)CC2)c([N+](=O)[O-])cc1OC	-10	17
Cc1c(CN2CCCC(c3nncn3Cc3ccccc3)C2)cnn1C (configuration not stated)	0	-1
Cc1cc(Cl)ccc1OCC(=O)N1CCN(c2ccc([N+](=O)[O-])cc2)CC1	-8	4
Cc1ccc(Nc2cc(-n3cccn3)ncn2)cc1	-4	0
Cc1ccc(Nc2nc(-c3c(C)nc4ncccn34)cs2)cc1	-1	80*
CC(=O)Nc1ccc2c(c1)ncn2-c1ccccc1	0	3
COCCCNC(=O)C1CCN(Cc2cc3ccccc3n2Cc2ccccc2C)CC1	2	64*
O=C(Nc1ccc(F)c(F)c1)c1cc(S(=O)(=O)NCc2ccccc2Cl)ccc1F	6	6
Cc1ccsc1/C=c1\sc2nnc(-c3ccccc3)n2c1=O	-2	3
SMILES	Pf apPOL block	mHTT CaM bind
Cc1nc(SCc2ccccc2)nc2c1CCCC2	0	-27
Cc1ccc(C(=O)NCC2CCCO2)c(C2CCN(C(=O)c3ccccc3)CC2)n1 (configuration not stated)	-1	3
COc1ccc2[nH]cc(CN3CCC(C(=O)NC(C)c4ccc(F)cc4)CC3)c2c1 (configuration not stated)	1	68*
Cc1ccc(Cl)cc1NC(=O)CN(c1cccc([N+](=O)[O-])c1)S(C)(=O)=O	-7	2
COc1cc(OC)c(OC)cc1C=C1Oc2c(ccc3c2CN(CCN2CCOCC2)CO3)C1=O	-9	30
CCOc1ccc(CC(=O)NCc2ccccc2)cc1OCC	-2	10
Cc1cccc(C2=NN(c3ccccc3)[C@H](CO)[C@H]2C)c1	-4	-5
CC(C)(C)c1ccc(C2=N/C(=C\c3cccs3)C(=O)O2)cc1	6	15
CCOc1ccc(S(=O)(=O)N(C(=O)c2ccncc2)c2ccc3oc4c(c3c2)CCCC4)cc1	-4	30
COc1ccc(NC(=O)Cn2nc(C(F)(F)F)c(Cl)c2C)c(OC)c1	1	9
COc1ccccc1OCC(=O)Nc1ccc(-n2nncc2C(C)(C)C)cc1	-4	15
CN(C)c1cccc(C(=O)N2CCC(CCOCc3ccccc3F)CC2)c1	-3	57*
CCOc1ccc(S(=O)(=O)Nc2ccc(Br)cc2)c2cccnc12	-2	33
COc1cc(C(=O)N2CCN(Cc3ccccc3F)CC2)cc(OC)c1OC	0	-3
C/C(=N/Nc1nnc(C)c(=O)[nH]1)C(=O)O	·	+
CCNC(=O)NC1CCN(C(=O)C2CCC2)C1 (configuration not stated)	-2	-3
CN(Cc1ccccc1)C(=O)C(C)(c1ccccc1)c1ccccc1	-3	-33
CC(C)CNC(=O)c1cncc(-c2ccc(F)cc2F)c1	37	1
CC1CCCCN1S(=O)(=O)c1ccc(C(=O)Nc2nc(-c3ccccn3)cs2)cc1 (configuration not stated)	-9	100*
Cc1onc(-c2ccccc2Cl)c1C(=O)Nc1cccc(-c2cn3cccnc3n2)c1	-6	16
